# Laboratory results from article PMC4081100, “A DNA-binding-site landscape and regulatory network analysis for NAC transcription factors in Arabidopsis thaliana”.
# Experiments:
# Experiment in all cases: universal protein binding microarray (PBM); transcription factors of Arabidopsis thaliana; high values mean tight binding
# Settings in all cases: protein: recombinant; tags: GST; chain copies: 2; dsDNA, one strand shown
# [1] = target: T1, GST-ANAC092(1-176) (Arabidopsis thaliana, UniProt Q9FKA0 1-176)
# T1 sequence: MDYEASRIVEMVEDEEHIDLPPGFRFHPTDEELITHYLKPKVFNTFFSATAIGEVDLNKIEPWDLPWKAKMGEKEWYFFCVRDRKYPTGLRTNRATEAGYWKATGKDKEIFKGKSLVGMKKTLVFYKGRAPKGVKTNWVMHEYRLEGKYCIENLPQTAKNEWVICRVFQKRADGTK
# Procedure, shortened: (§1)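 Binding is expressed as the normalised enrichment score (E-score). Proteins carrying a GST tag, whether NAC-domain, full-length or DNA-binding-domain forms, were induced in cells, and zinc acetate was added for zinc-finger proteins. After purification on glutathione–Sepharose 4B and quantification by A280 or anti-GST western blot, each was applied in duplicate at 200 to 500 nM final to custom all-10-mer Agilent 4 × 180K arrays made double-stranded by primer extension. Gapped and ungapped 8-mers were scored.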
# [2] = target: GST-NTL6(1-168) (Arabidopsis thaliana, UniProt Q9SCK6 1-168)
# Procedure, shortened: as §1
# [3] = target: T2, GST-ANAC019 NAC domain (Arabidopsis thaliana, UniProt Q9C932 14-162)
# T2 sequence: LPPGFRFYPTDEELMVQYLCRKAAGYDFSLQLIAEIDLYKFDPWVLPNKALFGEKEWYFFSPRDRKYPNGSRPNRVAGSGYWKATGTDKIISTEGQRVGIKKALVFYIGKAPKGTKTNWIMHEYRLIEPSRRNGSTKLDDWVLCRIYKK
# Procedure, shortened: as §1
# [4] = target: T3, GST-ANAC055(1-171) (Arabidopsis thaliana, UniProt Q9LDY8 1-171)
# T3 sequence: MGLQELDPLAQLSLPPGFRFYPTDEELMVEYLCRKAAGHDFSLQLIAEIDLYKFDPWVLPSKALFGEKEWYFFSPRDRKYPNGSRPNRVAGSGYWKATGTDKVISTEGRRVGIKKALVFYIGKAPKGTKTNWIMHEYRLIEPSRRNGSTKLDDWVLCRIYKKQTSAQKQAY
# Procedure, shortened: as §1
# [5] = target: T4, GST-ATAF1 NAC domain (Arabidopsis thaliana, UniProt Q39013 7-158)
# T4 sequence: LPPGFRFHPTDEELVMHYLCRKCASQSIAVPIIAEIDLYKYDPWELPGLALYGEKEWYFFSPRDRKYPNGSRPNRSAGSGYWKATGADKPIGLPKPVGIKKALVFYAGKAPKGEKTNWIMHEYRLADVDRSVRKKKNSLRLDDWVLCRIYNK
# Procedure, shortened: as §1
# [6] = target: T5, GST-ANAC092(1-285) full length (Arabidopsis thaliana, UniProt Q9FKA0 1-285)
# T5 sequence: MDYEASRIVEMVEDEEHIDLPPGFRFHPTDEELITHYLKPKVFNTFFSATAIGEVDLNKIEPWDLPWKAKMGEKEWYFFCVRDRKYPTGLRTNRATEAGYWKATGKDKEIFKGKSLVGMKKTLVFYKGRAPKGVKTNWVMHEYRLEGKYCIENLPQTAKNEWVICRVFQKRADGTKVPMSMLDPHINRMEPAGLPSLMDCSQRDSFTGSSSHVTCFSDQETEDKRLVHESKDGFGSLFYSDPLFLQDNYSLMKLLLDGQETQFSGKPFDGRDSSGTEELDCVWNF
# Procedure, shortened: as §1
# [7] = target: T6, GST-NAP(1-166) (Arabidopsis thaliana, UniProt O49255 1-166)
# T6 sequence: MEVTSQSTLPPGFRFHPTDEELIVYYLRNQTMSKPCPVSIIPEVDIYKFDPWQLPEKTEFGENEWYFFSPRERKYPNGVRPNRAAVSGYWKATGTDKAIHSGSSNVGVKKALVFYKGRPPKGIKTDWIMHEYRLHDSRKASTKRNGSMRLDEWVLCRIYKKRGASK
# Procedure, shortened: as §1
# [8] = target: T7, GST-NST2(1-184) (Arabidopsis thaliana, UniProt Q9M274 1-184)
# T7 sequence: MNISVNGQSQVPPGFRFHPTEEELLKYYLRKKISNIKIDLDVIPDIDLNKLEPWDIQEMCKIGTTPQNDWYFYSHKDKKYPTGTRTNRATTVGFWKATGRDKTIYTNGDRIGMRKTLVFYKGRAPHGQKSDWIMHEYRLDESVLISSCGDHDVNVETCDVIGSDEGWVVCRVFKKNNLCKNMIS
# Procedure, shortened: as §1
# [9] = target: T8, GST-NTL8 NAC domain (Arabidopsis thaliana, UniProt Q9XIN7 14-156)
# T8 sequence: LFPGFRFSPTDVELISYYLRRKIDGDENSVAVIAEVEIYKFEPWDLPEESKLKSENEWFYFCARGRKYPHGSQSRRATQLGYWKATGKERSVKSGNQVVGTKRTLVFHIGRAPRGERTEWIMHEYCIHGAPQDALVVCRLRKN
# Procedure, shortened: as §1
# [10] = target: T9, GST-SND1(1-203) (Arabidopsis thaliana, UniProt Q9LPI7 1-203)
# T9 sequence: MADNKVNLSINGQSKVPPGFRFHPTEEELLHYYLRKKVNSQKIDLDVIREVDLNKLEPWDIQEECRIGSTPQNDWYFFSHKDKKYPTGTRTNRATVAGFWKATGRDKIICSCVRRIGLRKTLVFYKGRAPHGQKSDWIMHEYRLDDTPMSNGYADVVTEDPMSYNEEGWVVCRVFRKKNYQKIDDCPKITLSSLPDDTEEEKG
# Procedure, shortened: as §1
# [11] = target: T10, GST-VND3 NAC domain (Arabidopsis thaliana, UniProt Q9FH59 12-162)
# T10 sequence: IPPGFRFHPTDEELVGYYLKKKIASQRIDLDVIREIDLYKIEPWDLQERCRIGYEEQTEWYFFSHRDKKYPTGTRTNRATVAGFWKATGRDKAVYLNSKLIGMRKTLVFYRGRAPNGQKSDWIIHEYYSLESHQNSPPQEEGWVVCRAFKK
# Procedure, shortened: as §1
# [12] = target: T11, GST-VND7 NAC domain (Arabidopsis thaliana, UniProt Q9C8W9 9-158)
# T11 sequence: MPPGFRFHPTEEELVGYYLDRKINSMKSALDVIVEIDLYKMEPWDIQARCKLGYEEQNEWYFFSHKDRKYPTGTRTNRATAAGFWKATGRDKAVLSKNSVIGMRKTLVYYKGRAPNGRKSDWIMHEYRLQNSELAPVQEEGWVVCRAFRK
# Procedure, shortened: as §1
# Chain of GST-NTL6(1-168) (Q9SCK6 1-168): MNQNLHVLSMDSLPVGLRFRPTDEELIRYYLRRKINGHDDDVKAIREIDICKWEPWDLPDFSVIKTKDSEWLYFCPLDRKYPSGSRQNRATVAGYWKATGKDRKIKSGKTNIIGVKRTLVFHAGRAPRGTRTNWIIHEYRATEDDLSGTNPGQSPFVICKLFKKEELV
Sequence,binding signal [1] [E-score],binding signal [2] [E-score],binding signal [3] [E-score],binding signal [4] [E-score],binding signal [5] [E-score],binding signal [6] [E-score],binding signal [7] [E-score],binding signal [8] [E-score],binding signal [9] [E-score],binding signal [10] [E-score],binding signal [11] [E-score],binding signal [12] [E-score]
CACGTTTC,0.424,0.107,0.381,0.375,0.383,0.432,0.332,0.286,0.217,0.299,0.262,0.298
AATTGCGT,0.451,0.0568,0.394,0.395,0.319,0.46,0.432,0.294,0.0923,0.412,0.415,0.418
GTTGAGTA,0.305,0.152,0.0635,0.0864,0.139,0.386,–,0.279,–,0.419,0.0828,0.108
AAAGGAAA,0.196,0.284,0.105,0.11,0.153,0.0862,–,0.179,0.457,0.225,0.166,0.134
GTTACTTA,0.306,0.461,0.0988,0.117,0.256,0.374,0.113,0.25,0.286,0.41,0.263,0.248
AGTAAGTA,0.145,0.415,0.133,0.199,0.14,0.184,–,0.218,–,0.137,0.275,0.083
CGAAGTAA,0.199,0.448,0.128,0.143,0.23,0.279,–,0.223,0.416,0.303,0.138,0.19
GAAACGTA,0.355,0.0734,0.241,0.219,0.224,0.411,0.223,0.212,0.288,0.435,0.332,0.268
CTTACGCA,0.359,0.0871,0.265,0.199,0.187,0.389,0.243,0.278,0.111,0.429,0.255,0.295
CTTACTTC,0.272,0.413,0.227,0.191,0.209,0.325,–,0.267,0.4,0.387,0.209,0.23
CTTACGTA,0.423,0.161,0.457,0.421,0.407,0.435,0.363,0.313,0.219,0.405,0.43,0.433
CACACGCA,0.453,0.0743,0.389,0.321,0.248,0.47,0.375,0.229,0.141,0.327,0.375,0.353
AGGGAAAA,0.22,0.201,0.131,0.111,0.187,0.0865,0.117,–,0.416,0.115,0.0874,0.192
ACGTAATA,0.425,0.176,0.351,0.375,0.276,0.434,0.346,0.298,0.142,0.387,0.377,0.273
